From PMC5540273 (PLoS ONE, 2017)

tested on: RIOK2; conditions: concentration: 1 μM, replicates: in singlicate; n = 1
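Further: KINOMEscan kinase panel screen.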

Compound | %Inh [%]
COc1cccc(C2=C(Nc3ccc(Cl)c(C(=O)O)c3)C(=O)NC2=O)c1 [SB-390769] | 0
COc1cccc(NC(=O)NC2CCN(c3ccnc(Nc4cc(OC)c(OC)c(OC)c4)n3)C2)c1 (stereo not drawn) [GSK1379763] | 0
Cn1cc(-c2ccc3c(c2)CCN3C(=O)Cc2cccc(F)c2)c2c(N)ncnc21 [GSK2603358] | 0
CC(=O)N1CCN(c2ccc(Nc3nccc(-c4sc(C(C)C)nc4-c4cccc(NS(=O)(=O)c5cccc(Cl)c5)c4)n3)cn2)CC1 [GSK1660437] | 10
CN(C)Cc1ccc(-c2ccc3c(Nc4ccc(Oc5ccccn5)cc4)ccnc3c2)o1 [GW567148] | 4

tested on: RIOK3; conditions: concentration: 1 μM, replicates: in singlicate; n = 1

Compound | %Inh [%]
COCCOCCOc1cc2ncc3c4ccc(C#N)cc4[nH]c3c2cc1OC | 83
CCn1c(-c2nonc2N)nc2c(C#CC(C)(C)O)ncc(OCCCCN)c21.O=C(O)C(F)(F)F.O=C(O)C(F)(F)F [GSK507274] | 0
Cn1cc(-c2[nH]c3cc(NC(=O)[C@H](N)C4CCCCC4)cc4c3c2C=NNC4=O)cn1 | 88
COc1cc(Nc2ncc3c(C)nc(-c4cc5ccccc5[nH]4)n3n2)cc(OC)c1OC [GW869516] | 23
COc1ccc(Nc2nccc(NCCNC(=O)c3cc4ccccc4s3)n2)cc1 [GSK1379896] | 0
Cl.Cl.NCC(C(=O)Nc1cc(Br)c(-c2ccnc3[nH]ccc23)s1)c1ccccc1 (stereo not drawn) [GSK1269851] | 67
Cc1ccc(C)c(NC(=O)NC2CCN(c3ccnc(Nc4ccc(F)cc4)n3)C2)c1 (stereo not drawn) [GSK1379720] | 0
CN1CCN(CCCNc2nccc(-c3c(-c4ccc(F)cc4)nn4cc(C(F)(F)F)ccc34)n2)CC1 [GW621581] | 0
O=C(Nc1cccc(-c2nn3ccccc3c2-c2ccnc(Nc3cccc(F)c3)n2)c1)c1c(F)ccc(F)c1Cl [GSK357952] | 16
Nc1ncc(-c2cccnc2)c2scc(-c3ccc4c(c3)CCN4C(=O)Cc3ccccc3)c12 [GSK683281] | 22
Cc1cccc(Nc2nc(N[C@H]3CCNC3)ncc2C(N)=O)c1.Cl [GSK2197149] | 89
Cc1ccc(C(=O)N2CC[C@@H](O)C2)cc1-n1c(C)cc(OCc2ccc(F)cc2F)c(Br)c1=O | 29
Cl.c1ccc(-c2ccc3c(Nc4ccc5[nH]ccc5c4)ccnc3c2)nc1 [GW440138] | 0
Cl.NC(=O)c1cccc(Nc2nccc(Nc3ccc(Oc4c(Cl)cccc4Cl)c(Cl)c3)n2)c1 [GW659009] | 51
CSc1cccc2c(-c3ccncn3)c(-c3ccc(F)cc3)nn12 [GW514786] | 21
Cl.Cl.NCC(NCc1ccc(-c2ccnc3[nH]ccc23)s1)c1ccccc1 (stereo not drawn) [GSK1321565] | 98.4
COC(=O)Nc1nc2ccc(Oc3ccc(NC(=O)Nc4cc(C(F)(F)F)ccc4F)cc3)cc2n1C.Cl [GW692089] | 0
O=C(Nc1n[nH]c2cc(-c3ccoc3)ccc12)C1CC1 [SB-738481] | 0
Fc1ccc(-c2ncn(C3CCNCC3)c2-c2ccnc(Oc3ccc(-c4ccccc4)cc3)n2)cc1 [SB-245391] | 5

Compound | %Inh [%]
Cn1cc(-c2ccc3c(c2)CCN3C(=O)Cc2cccc(Cl)c2)c2c(N)ncnc21 [GSK2606590] | 12
Cc1ccc(S(=O)(=O)Nc2ccc(Nc3nccc(Nc4cccc5[nH]ncc45)n3)cc2)cc1 [GSK581271] | 34
O=C(O)C(F)(F)F.O=C(O)C(F)(F)F.O=c1[nH]ccc2nc(N[C@@H]3CCCNC3)nc(Nc3ccc(S(=O)(=O)N4CCOCC4)cc3)c12 [GSK2177277] | 82
C[C@@H](Oc1cc(-n2cnc3cc(-c4ccnc(NCCS(C)(=O)=O)c4)ccc32)sc1C(N)=O)c1ccccc1Cl [GSK907232] | 76
c1ccc(-c2cnc3nccnn23)cc1 [AH20685] | 0
CCCCc1nn2ncccc2c1-c1ccnc(Nc2ccc(N3CCN(C)CC3)cc2)n1 [GW684941] | 49
Cc1occc1-c1ncc(OC[C@@H](N)Cc2c[nH]c3ccccc23)cc1-c1ccc2[nH]nc(C)c2c1.O=C(O)C(F)(F)F [GSK682037] | 83
Oc1cc(Nc2ccnc3cc(I)ccc23)ccc1F [GW552771] | 0
Cc1ccc(C(=O)Nc2ccc(Nc3ccnc4cc(-c5nccs5)ccc34)cc2O)cc1.Cl [GW494702] | 0
c1ccc(-c2n[nH]cc2Nc2ccnc3ccccc23)nc1 [GW694077] | 100
C[C@@H]1CC[C@@H](C(=O)Nc2ccccc2)CN1c1cc(-c2ccc3c(N)n[nH]c3c2)nc(N)n1 [GSK2286062] | 20
CN(C)S(=O)(=O)c1cc(-c2ccc3nccc(-c4cccc(S(N)(=O)=O)c4)c3c2)cnc1N [GSK1669921] | 21
CCS(=O)(=O)c1ccc(OC)c(Nc2nccc(-c3c(-c4cccc(NC(=O)c5c(F)cccc5F)c4)nn4ncccc34)n2)c1 [GSK326180] | 56
COc1cccc(C2=C(Nc3ccc(Cl)c(C(=O)O)c3)C(=O)NC2=O)c1 [SB-390769] | 5
COc1cccc(NC(=O)NC2CCN(c3ccnc(Nc4cc(OC)c(OC)c(OC)c4)n3)C2)c1 (stereo not drawn) [GSK1379763] | 82
Cn1cc(-c2ccc3c(c2)CCN3C(=O)Cc2cccc(F)c2)c2c(N)ncnc21 [GSK2603358] | 0
CC(=O)N1CCN(c2ccc(Nc3nccc(-c4sc(C(C)C)nc4-c4cccc(NS(=O)(=O)c5cccc(Cl)c5)c4)n3)cn2)CC1 [GSK1660437] | 4
CN(C)Cc1ccc(-c2ccc3c(Nc4ccc(Oc5ccccn5)cc4)ccnc3c2)o1 [GW567148] | 0
